# Experimental data as given in PubChem BioAssay AID493240 (Broad Institute, 2011).
# Hit rate of the full screen: of about 1,300 compounds, about 270 (21%) were called active. How the calls were made is not given here. A selection follows. Entries that show only a call come without a potency. Potency and affinity values are given separately.
# Experiment: SK-MEL-5 parental cell viability loss, dose response, orthogonal assay for MITF inhibitor project, CellTiter-Glo, cherry-picked, set 3 (AID 493240)
# Conditions: SK-MEL-5 viability, ATP luminescence (CellTiter-Glo), 24 h; series mostly up to 35 µM
row,SMILES,outcome
1,COCC(C)Nc1ncnc2c1cnn2-c1ccc(Cl)cc1 (centres undefined),inactive
2,CC1CCCC(C)N1CCCNC(=O)c1cc2c(s1)-c1ccccc1OC2 (centres undefined),inactive
3,C=CCn1c(C)cc(C(=O)CN2C(=O)c3ccccc3S2(=O)=O)c1C,inactive
4,N#C/C(=C\c1c[nH]c2ccccc12)C(=O)NC1CC1,inactive
5,COc1cccc(N2CCN(C(=O)c3ccc(CS(=O)c4ccccc4Cl)o3)CC2)c1 (centres undefined),inactive
6,C=C1C(=O)C2=CC1CCC(=O)C1(C)CCC(OC(C)=O)C(C)(C)C1CC2O (centres undefined),inactive
7,O=C(CCCc1ccccc1)N1CCN(C2CCCCC2)CC1,inactive
8,NC(=O)c1ccccc1NC(=O)/C=C/c1cccc(Cl)c1,inactive
9,CC(C)C(=O)Nc1ccc2nn(-c3ccc(F)cc3)nc2c1,inactive
10,Cc1cc(/C(N)=N/OC(=O)c2ccc(Cl)cc2)no1,inactive
11,COc1ccccc1OCCN1CSC(=S)N(C)C1,inactive
12,CC(=O)CSc1ccc(-c2nc3cc(C)c(C)cc3[nH]2)cn1,inactive
13,Cc1[nH]n(-c2ccccc2)c(=O)c1N=Nc1cccc(C(=O)O)c1,inactive
14,CCOc1ccc(/C=C2\SC(=S)N(CCC(=O)O)C2=O)cc1,inactive
15,CC(=O)c1cccc(NC(=O)/C=C/c2ccc([N+](=O)[O-])s2)c1,inactive
16,COc1ccccc1-c1nc(-c2ccc(C)nc2OC)no1,inactive
17,COc1ccccc1-c1nnc(-c2ccc(C)cc2)o1,inactive
18,O=C(O)c1ccc(N/N=C/c2ccc(OC(=O)c3cccc(Cl)c3)cc2)cc1,inactive
19,CCCC(=O)N1CCN(c2ccc(NC(=O)c3ccc([N+](=O)[O-])o3)cc2Cl)CC1,inactive
20,Cc1cccc(NC(=O)c2ccc([N+](=O)[O-])o2)c1C,inactive
21,CCC(=O)N1CCN(c2ccc(Cl)cc2NC(=O)c2ccc([N+](=O)[O-])o2)CC1,inactive
22,O=C(Nc1ccccc1N1CCOCC1)c1ccc([N+](=O)[O-])o1,inactive
23,CC(C)C(=O)N1CCN(c2ccc(NC(=O)c3ccc([N+](=O)[O-])o3)cc2Cl)CC1,inactive

row,SMILES,outcome
1,CN1CCN(c2ccc(NC(=O)c3ccc([N+](=O)[O-])o3)cc2Cl)CC1,inactive
2,CCn1c(=O)c([N+](=O)[O-])c(Cl)c2ccccc21,inactive
3,CC(=O)N/C(N)=N/c1nc(=O)c2ccccc2s1,inactive
4,COc1ccc(C(=O)/C=C(\C)Nc2ccc3c(c2)OCO3)cc1,inactive
5,Clc1nccnc1N/N=C/c1ccc(Br)cc1,inactive
6,COc1cc(/C=C/C(=O)N2CCC=CC2=O)cc(OC)c1OC,inactive
7,Cc1c(C#N)c(NC(=O)CCl)n(Cc2ccccc2)c1C,inactive
8,CCOc1cc(NC(=O)CCl)c(OCC)cc1NC(=O)CCl,inactive
9,O=C(O)CSCC(=O)Nc1ccc(C2CCCCC2)cc1,inactive
10,O=C(CCl)Nc1cccc(Oc2ccccc2)c1,inactive
11,CC(=O)Nc1cccc(-c2nnc(-c3ccccc3)o2)c1,inactive
12,Cc1ccc(C(=O)Nc2cnc3ccccc3c2)cc1,inactive
13,O=[N+]([O-])c1cc(S(=O)(=O)N2CCCCCC2)ccc1F,inactive
14,O=C(N/N=C/c1cc(Cl)ccc1O)c1ccncc1,inactive
15,O=C(COC(=O)c1ccc[nH]c1=O)Nc1ccc(N2CCCCC2)cc1,inactive
16,CN=c1scc(-c2ccccc2F)n1/N=C/c1ccc[nH]1,inactive
17,Cc1ccc(COc2ccc(C)nc2[N+](=O)[O-])cc1,inactive
18,O=C(Cn1ncc(Cl)c(Cl)c1=O)Nc1ccc2c(c1)OCO2,inactive
19,O=[N+]([O-])c1cccc(/C=N/Nc2ncc(Br)cn2)c1,inactive
20,O=C(c1ccc(S(=O)(=O)Cc2ccccc2Cl)c([N+](=O)[O-])c1)N1CCN(c2ccccn2)CC1,inactive
21,CC(C)C(=O)NC(c1ccco1)c1ccc2cccnc2c1O (centres undefined),inactive
22,COc1cc(SC)ccc1C(=O)Nc1ccc(Br)cn1,inactive
23,COc1cc(SC)ccc1C(=O)Nc1ncc(C)s1,inactive

row,SMILES,outcome
1,COc1cc2c(cc1O)C(SC)=NC(C)(C)C2,inactive
2,O=[N+]([O-])c1ccccc1OCCCOc1cccc2cccnc12,inactive
3,O=[N+]([O-])c1cc(CN2CCN(c3ccccc3)CC2)c(O)c2ncccc12,inactive
4,CC(=O)Nc1ccc2c(c1)ncn2-c1ccccc1,inactive
5,CSCCNC(=O)c1ccc2nc(Cc3ccccc3F)oc2c1,inactive
6,N#C/C(=C\c1ccc(OCc2ccc(C(=O)O)cc2)cc1)C(=O)N1CCOCC1,inactive
7,Cc1ccc(-c2cc3onc(-c4ccccc4)c3c(=O)n2C)cc1,inactive
8,CN(Cc1ccccc1)C1=CC(=[N+]2CCCC2)CC(C)(C)C1,inactive
9,N/C(=N\OC(=O)c1cccc(F)c1)c1cccc([N+](=O)[O-])c1,inactive
10,COc1ccc(C(=O)NCC(=O)c2ccccc2)cc1,inactive
11,O=C(N/N=C/C=C/c1ccccc1)c1ccccn1,inactive
12,COc1cc2c(cc1OC)C(SC)=NC1(CCCC1)C2,inactive
13,O=C(c1ccccc1)c1cc(Cl)ccc1N1C(=O)C=CC1=O,inactive
14,COc1ccc(/C=N/Nc2cc(C)nc(-n3nc(C)cc3C)n2)c(OC)c1,inactive
15,CC(=O)Oc1c(C(=O)c2nnc(C)o2)c(=O)n(Cc2ccccc2)c2ccccc12,inactive
16,CN(C)CCCN(C(=O)c1ccc(Cl)s1)c1nc2cc3c(cc2s1)OCO3,inactive
17,Cc1ccc2nc(NC(=O)CCCC(=O)O)sc2c1,inactive
18,Cc1c(C#N)c(NC(=O)CCl)n(Cc2ccc(F)cc2)c1C,inactive
19,COc1ccccc1OCC(=O)N/N=C/C=C/c1ccc([N+](=O)[O-])o1,inactive
20,CCOc1ccccc1NC(=O)C(=O)N/N=C/c1cc(Br)ccc1O,inactive
21,CC(C)(C)C(=O)Nc1cc2nn(-c3ccccc3)nc2cc1Cl,inactive
22,CCOc1ccc2nc(NC3=NC(c4ccc(OC)cc4)CC(=O)N3)nc(C)c2c1 (centres undefined),inactive
23,Cc1ccc(C(=O)c2cccc(N)c2)cc1C,inactive

row,SMILES,outcome
1,Cc1nc2ccccn2c1C(=O)N/N=C/c1ccc([N+](=O)[O-])o1,inactive
2,CC1=NC(=O)C(N=Nc2cccc(C(=O)O)c2)N1c1ccccc1 (centres undefined),inactive
3,CC(Oc1ccc(F)cc1)C(=O)Nc1nc(-c2ccccn2)cs1 (centres undefined),inactive
4,O=C(CCNc1ccccc1)c1ccc2c(c1)OCO2,inactive
5,C=CCN1C(=O)S/C(=C\c2ccc(N3CCOCC3)cc2C)C1=O,inactive
6,Cc1ccc(C)c(C(=O)Cn2ncc(Cl)c(Cl)c2=O)c1,inactive
7,Cc1ccc(SCCC(=O)N2CCC(C)CC2)cc1,inactive
8,CS(=O)(=O)N1CCN(c2nc3ccc(Cl)cc3s2)CC1,inactive
9,O=C(Nc1ccc(F)cc1F)c1cc2ccccc2oc1=O,inactive
10,COc1ccc(CCC(=O)N2CCc3ccccc32)cc1,inactive
11,CCOc1ccc(N(CC(=O)Nc2ccc(OC)cc2)S(C)(=O)=O)cc1,inactive
12,COc1ccc(C(=O)Nc2ccc3c(c2)OCCO3)cc1Br,inactive
13,Cn1c(/C=C/c2ccc(Cl)cc2)nc2ccccc2c1=O,inactive
14,COc1cccc(-c2csc3ncnc(Sc4nnnn4C)c23)c1,inactive
15,Cn1c(/C(C#N)=C/c2ccc(-c3ccc(S(N)(=O)=O)cc3)o2)nc2ccccc21,inactive
16,CC1CCCCC1NC(=O)/C(C#N)=C/c1ccccc1F (centres undefined),inactive
17,O=C1c2cc([N+](=O)[O-])cc3cc([N+](=O)[O-])cc(c23)C(=O)N1c1ccccn1,inactive
18,N#C/C(=C\c1cccs1)C(=O)NCC1CCCO1 (centres undefined),inactive
19,N/C(=N\OC(=O)c1ccc([N+](=O)[O-])cc1)c1ccc(Br)cc1,inactive
20,CC(C)N=c1c([N+](=O)[O-])nn(C)n1O,inactive
21,CCN1CCc2c(sc(NC(=O)c3ccc(S(=O)(=O)N4CCCC4)cc3)c2C(=O)NC)C1,inactive
22,COc1cccc(NC(=O)c2cc3ccccc3cc2OC)c1,inactive
23,O=C(N/N=C/C(Cl)=C\c1ccccc1)c1cccs1,inactive

row,SMILES,outcome
1,CCOc1ccc(-c2ccc(SC)nn2)cc1,inactive
2,O=C(Nc1ccc(Cl)cc1)OCc1ccccn1,inactive
3,CC1CCN(c2nc3ccc(C(=O)O)cc3s2)CC1,inactive
4,O=C(O)c1ccc(Nc2nc3c(s2)CCCC3)cc1,inactive
5,Cc1c(C=O)c2cc(OCc3ccccc3)ccc2n1C,inactive
6,Cn1c(=O)c([N+](=O)[O-])c(-n2ccnc2)c2ccccc21,inactive
7,NCCCNc1nc(N)c([N+](=O)[O-])c(NC2CCCCC2)n1,inactive
8,N/C(=N\OC(=O)c1ccccc1Cl)c1cccc([N+](=O)[O-])c1,inactive
9,O=C(NC(=S)Nc1ccccn1)c1cccc([N+](=O)[O-])c1,inactive
10,Cc1ccc2c(COC(=O)c3n[nH]c4ccccc34)cc(=O)oc2c1,inactive
11,CC(C)(C)c1ccc(-c2noc(CCC(=O)NCc3ccco3)n2)cc1,inactive
12,Cc1cc(-n2c(SCC(=O)NCCC3=CCCCC3)nc3n[nH]c(C)c3c2=N)ccc1Cl,inactive
13,CC(/C=N/NC(=O)c1cc(-c2ccncc2)nc2ccccc12)=C\c1ccco1,inactive
14,COc1ccc(C)c2sc(N(CCN(C)C)C(=O)/C=C/c3cccs3)nc12,inactive
15,Cc1cccc2sc(N(CCCN(C)C)C(=O)c3nc4ccccc4s3)nc12,inactive
16,Cn1nc([N+](=O)[O-])nc1S(C)(=O)=O,inactive
17,COc1cccc(-c2nnc3n2N=C(C(C)(C)C)CS3)c1,inactive
18,COC(=O)[C@@H]1C[C@]2(OC(=O)c3ccccc3)C=CC(=O)C[C@@H]2N1C(=O)OCc1ccccc1,inactive
19,Cc1occc1C(=O)N/N=C/c1ccc(OCc2ccccc2)cc1,inactive
20,CC(=O)SC(C[N+](=O)[O-])c1cn(C(C)=O)c2ccccc12 (centres undefined),inactive
21,Cc1ccc(-c2cn3nc(C)c(C)nc3n2)cc1,inactive
22,O=C(Nc1ccc(-c2nc3ncccc3o2)cc1)c1ccc([N+](=O)[O-])o1,inactive
